Measurements taken from ChEMBL document CHEMBL1157539, “Thousands of chemical starting points for antimalarial lead identification” (Nature, 2010).

Experiments:
Assay type in all cases: functional
Plasmodium falciparum [1] = assay: GSK_TCMDC: Inhibition of Plasmodium falciparum 3D7 in whole red blood cells, using parasite LDH activity as an index of growth. Test compounds present at 2uM
Plasmodium falciparum [2] = assay: GSK_TCMDC: Inhibition of Plasmodium falciparum Dd2 in whole red blood cells, using parasite LDH activity as an index of growth. Test compounds present at 2uM
HepG2 = assay: GSK_TCMDC: Percent inhibition of human HepG2 cell line. Test compounds present at 10uM.

| SMILES | Inhibition (Plasmodium falciparum [1]) [%] | Inhibition (Plasmodium falciparum [2]) [%] | Inhibition (HepG2) [%] |
| --- | --- | --- | --- |
| COc1cc(C(=O)N2COCC(CCCN3CCC(N4CCCC4)CC3)(c3ccc(Cl)c(Cl)c3)C2)cc(OC)c1OC (configuration not stated) | 95 | 70 | 5 |
| CS(=O)(=O)c1ccc2nc(NC(=O)c3csnn3)sc2c1 | 90 | 95 | 3 |
| Cc1[nH]c(C)c(-c2ccc(-c3ccccc3F)nc2)c(=O)c1Cl | 97 | 97 | 7 |
| N#Cc1ccc(NC2(C(=O)N3CCN(c4cccc(Cl)c4)CC3)CC2)c2ccccc12 | 94 | 66 | 0 |
| CCOCCCn1c(=N)c(C(=O)NCc2ccc(OC)cc2)cc2c(=O)n3cccc(C)c3nc21 | 99 | 46 | 24 |
| CC(C)CCNCc1ccc(OCc2cccc(C(=O)Nc3ccccc3)c2)c(I)c1.O=C(O)C(F)(F)F | 100 | 59 | 25 |
| Br.N=C1N=C(N)NC2(CCCCC2)N1OCC1CCCCC1 | 96 | 49 | 70 |
| O=C(Nc1ccc(OC2CCN(Cc3ccc(F)cc3)CC2)c(Cl)c1)c1ccccc1.O=C(O)C(F)(F)F | 90 | 89 | 16 |
| Cc1ccccc1OCC(O)CNC1CCC(NCC(O)COc2ccccc2C)CC1 (configuration not stated) | 98 | 24 | 96 |
